A selection: hits, their analogues and other compounds. The true share with any hit is near 6.1%.
D1 PAM = enhances dopamine response at the human D1 receptor; AID 504651; hit rate 0.036% among 360,000; potentiation, % at 10 µM; HEK293 TREx D1 cells, calcium flux, dopamine EC20 potentiation; in the data active = potentiation above about 30%; also: 0% is about no effect
D1 antagonist = blocks dopamine activation of the human D1 receptor; activity change, negative = inhibition, % at 10 µM; P21728; hit rate 3.2% among 360,000; HEK293 TREx D1 cells, calcium flux, dopamine EC80; stronger effect = lower value; in the data active = activity change below about -30%; also: % is scaled to controls: 0 for no effect and ±100 for the full control effect
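Allosteric or orthosteric antagonism assessed as attenuation of the calcium response to EC80 dopamine, added 180 s after compound, in induced HEK293 Trex D1 cells loaded with no-wash calcium dye.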
ERG-DNA inh = ERG Ets/DNA interaction inhibition. Potency, µM (series often up to 76.9 µM), without a hit: top-dose FP activity, negative = inhibition, usual class: inhibitors. hit rate 0.028% among 370,000. AID 624246. fluorescence polarization, His-ERG Ets domain / labelled DNA. P11308; active = well fitted inhibition curve with a large enough effect in the polarisation, with a control signal flat; inconclusive = small, poorly fitted or top-dose-only effect, or effect the other way, or a change in a side signal; inactive = no such curve, though single readings can be large or run the other way; the % refers to the polarisation;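 also: polarization taken with two DNA probes labelled with fluorescein and Texas red; potency is read from the fitted curve at half-maximal effect; % of control where 0% means no effect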
Target sequence (P11308 whole entry, looked up, the tested form may be a part): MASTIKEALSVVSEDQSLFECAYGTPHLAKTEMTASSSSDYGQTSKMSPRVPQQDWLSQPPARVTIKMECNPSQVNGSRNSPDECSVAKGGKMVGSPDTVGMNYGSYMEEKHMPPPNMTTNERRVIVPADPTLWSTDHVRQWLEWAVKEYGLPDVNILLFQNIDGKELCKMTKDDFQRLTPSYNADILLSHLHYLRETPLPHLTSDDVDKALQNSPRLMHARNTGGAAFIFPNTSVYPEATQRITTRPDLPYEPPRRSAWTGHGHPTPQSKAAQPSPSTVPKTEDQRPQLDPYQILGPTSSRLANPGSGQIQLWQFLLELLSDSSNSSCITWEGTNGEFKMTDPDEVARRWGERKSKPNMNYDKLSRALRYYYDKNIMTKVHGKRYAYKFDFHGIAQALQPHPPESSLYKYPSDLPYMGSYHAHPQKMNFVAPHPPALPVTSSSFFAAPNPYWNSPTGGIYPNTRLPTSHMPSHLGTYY
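His-tagged ERG Ets domain (1 uM in the protein solution; 300mM KCl, 50mM Tris-HCl, 1mM EDTA, 1mM DTT, pH 7.5) received compound, then a probe mix of 5 nM fluorescein-DNA and 100nM Texas-615-DNA. Fluorescence polarization was read for both dyes.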
D3 antag = antagonists of human D3 dopamine receptor; P35462; D3R cells, DiscoveRx beta-arrestin luminescence, antagonist mode; stronger effect = lower value; max response, negative = inhibition, %; hit rate 2.5% among 360,000; AID 652054; in the data active = max response below about -50%; inconclusive = no clear call, values can overlap the other calls; also: % is scaled to controls: 0 for no effect and ±100 for the full control effect
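Cells plated overnight at 1500 cells/well, then exposed to library compounds with dopamine controls for 90 minutes at 37 degrees C. DiscoveRx reagent added for 30–60 minutes at room temperature; luminescence read, quantitative HTS format.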
D1 ag = activates the human D1 dopamine receptor. hit rate 1% among 360,000. HEK293 T-REx D1 cells, calcium flux, agonist mode. AID 504660. P21728. activation, % at 2 µM; in the data active = activation above about 30%; also: 0% is about no effect
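Tetracycline-induced HEK293 TREx D1 cells, force-coupled to calcium signalling, were dye-loaded with a no-wash calcium kit. Compound was pin-added after a 10 s baseline. Fluorescence was read kinetically at 1 cycle/s for 180 s, with calcium rises flagged as agonism.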
DRD3 agonist = D3 dopamine receptor (human) agonism. D3R DiscoveRx beta-arrestin cells, luminescence, 90 min. max activation, %. hit rate 0.58% among 410,000. AID 652048; in the data active = max activation above about 30%; also: 0% is about no effect
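Cells at 1500/well, incubated overnight, then treated with pinned compounds (dopamine as control) for 90 min at 37 degrees C. DiscoveRx reagent added for 30 - 60 minutes at room temperature; luminescence read.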
* = called active by the depositor; ? = inconclusive; . = not tested or not shown.

SMILES	D1 PAM	D1 antagonist	ERG-DNA inh	D3 antag	D1 ag	DRD3 agonist
CCOC(=O)c1cc2c(=O)n3ccccc3nc2n(CC2CCCO2)c1=NC(=O)/C=C/c1ccccc1 (stereo unspecified)	0	9	-1%	13	2	5
COc1ccc(COCC(O)CN2CC(C)OC(C)C2)cc1OC (stereo unspecified)	-2	4	3%	-154*	0	17
O=c1cc(-c2ccccc2)nc2nc(SCc3ccccc3)[nH]n12	-7	-32*	-3%	?	1	-4
COc1ccc(NS(=O)(=O)c2ccc(C)c(C(=O)N3CCC3)c2)cc1	1	19	3%	10	3	2
COc1ccc(-c2c(C)nn3c(C(F)(F)F)cc(C)nc23)cc1OC	1	-56*	-7%	.	2	-2
Cn1c(-c2ccc(-c3ccccc3)cc2)c[nH]c1=S	-1	6	7%	?	0	-22
COc1cccc(CN2CCCC(C(=O)c3ccc4c(c3)OCO4)C2)c1O (stereo unspecified)	-8	14	-8%	?	1	-23
Cn1nc(C(=O)Nc2ccc(S(=O)(=O)NCc3ccco3)cc2)c2ccccc2c1=O	-1	-8	12%	1	6	-12
COc1cccc(C(=O)Nc2nnc(Cc3ccc(OC)c(OC)c3)s2)c1	2	-6	-4%	-8	4	2
COC(=O)NC1c2ccccc2Oc2ccccc21	-8	0	-8%	-20	75*	-24
Cn1c2ccccc2c(=O)c2c(=O)n(C3CCCCC3)c(-c3cccs3)nc21	-4	-32*	6%	-11	116*	-23
CC(=O)c1ccc(S(=O)(=O)NC2CC(=O)N(c3ccc(C)c(C)c3)C2)cc1 (stereo unspecified)	-2	-31*	0%	7	28	-4
COc1ccc(N2CCN(CCCNC(=O)c3ccc4nc(Cc5ccccc5)oc4c3)CC2)cc1	-3	-24	-2%	.	27	4
COc1ccc(Br)cc1S(=O)(=O)NCCCN1CCOCC1	8	6	-4%	-90*	1	-13
COc1ccc(S(=O)(=O)c2nnn(-c3ccc(C)c(Cl)c3)c2C)cc1	-4	-21	5%	.	31*	-4
COc1ccc(C(=O)Nc2ccc3oc(-c4ccc(F)cc4Cl)nc3c2)cc1	-3	-38*	-1%	.	0	-4
CCOc1cccc(OCCOCCN2CCCC2)c1	-4	-4	1%	?	-2	-17
Cc1ccc(NS(=O)(=O)c2ccc(C(=O)NCC(c3ccco3)N(C)C)cc2)cc1 (stereo unspecified)	-7	-31*	1%	8	53*	-9
Cc1cccc(OCC(=O)Nc2ccc3c4c(cccc24)CC3)c1C	2	-47*	-9%	24	3	4
Cc1ccc(-n2ncc(C(=O)Nc3ccc4c(c3)OCCO4)c2C2CCN(C(=O)OC(C)(C)C)CC2)cc1	-5	-12	-23%	.	1	3
CCC(C)NC(=O)COC(=O)Cc1sc(N)nc1-c1ccc(C)cc1 (stereo unspecified)	-5	-60*	1%	12	3	4
Cc1onc(C(=O)NN)c1-c1csc(COc2ccc(Cl)cc2)n1	-6	-21	0%	4	13	44*
CCOC(=O)c1nnn(CC(=O)NC(=O)Nc2ccccc2)c1C(=O)OCC	0	-18	-9%	-8	8	11
CCCCN(C)CCCNC(=O)c1ccc2c(c1)N(CC)C(=O)c1ccccc1S2=O (stereo unspecified)	3	-3	-6%	-84*	2	-39
Oc1c(Cl)cc(Cl)cc1CNc1ccc(Br)cn1	-2	0	5%	-55*	1	5
SMILES	D1 PAM	D1 antagonist	ERG-DNA inh	D3 antag	D1 ag	DRD3 agonist
CCOC(=O)c1c(C)n(C)c2ccc(OCC(O)Cn3nc(C)c(Br)c3C)cc12 (stereo unspecified)	-4	2	4%	27	-1	-1
CC[C@]12c3[nH]c4cc(-c5ccco5)ccc4c3CCN1C(=O)[C@@H](CC(=O)NCCCn1ccnc1)C[C@@H]2C(=O)N1CCN(C(=O)c2ccco2)CC1	.	.	3%	-17	.	-15
CC1(C(=O)Nc2ccc3c(c2)OCCO3)CSCC(=O)N1CCCn1ccnc1 (stereo unspecified)	.	.	.	5	.	9
O=C(Nc1nnc(-c2ccc3c(c2)CCCC3)o1)C1CCCCC1	-5	-46*	0%	1	1	-1
Cc1cnc(CN2CCCC(C(=O)c3ccc4c5c(cccc35)CC4)C2)[nH]1 (stereo unspecified)	-2	16	4%	-53*	9	-17
CCCOC(=O)c1c(NC(=O)C(C)Sc2nc(-c3ccccc3)cc(C(F)(F)F)n2)sc(C(=O)N(C)C)c1C (stereo unspecified)	0	12	6%	.	10	-1
O=c1nc(N/N=C/c2ccccn2)cn[nH]1	2	1	2%	-4	3	8
CC(=O)Oc1ccc2c(c1)Oc1cc(OC(C)=O)ccc1C21OC(=O)c2ccccc21	-1	4	?	18	834*	8
OC1CCN(c2ncnc3c2nnn3Cc2c(F)cccc2Cl)CC1	-6	-11	1%	18	4	5
CCOC(=O)c1c(C)[nH]c(C)c1S(=O)(=O)N1CCCC(C(=O)NCc2ccc(C)cc2)C1 (stereo unspecified)	-3	-3	1%	.	1	-7
C=CCn1c(SCC(=O)Nc2sccc2C(N)=O)nc2ccc(Cl)cc2c1=O	-1	-12	-2%	106	1	19
COC(=O)c1c(C)oc(C)c1S(=O)(=O)N(C)C1CCCCC1	-2	-46*	-9%	0	1	-6
CC(C)NC(=O)C(=O)NCCN1CCN(C(=O)c2ccc(C(C)(C)C)cc2)CC1	0	-14	11%	0	-1	-5
O=C(O)CCCn1cc(NC(=O)COc2ccc(F)cc2F)cn1	-3	-2	12%	-28	5	-7
CCc1n[nH]c(=S)n1/N=C/c1ccc(N(C)c2ccccc2)cc1	-2	4	5µM*	?	2	-18
CN(C(=O)COC(=O)c1cccs1)c1ccccc1	.	.	.	7	.	3
Cc1cccc(NS(=O)(=O)c2nnc(NC(=O)c3ccccc3F)s2)c1	-5	15	-6%	?	3	-17
O=C(Nc1ccccc1NC(=O)c1ccc(F)cc1)c1ccc(F)cc1	-2	-36*	9%	25	3	4
COc1cc(CNC2CCCC2)cc(Cl)c1OCc1ccccc1Cl	10	8	-1%	19	25	-19
CCCCS/C(=C(/C#N)C(N)=O)c1cc2c([nH]1)CCCC2	6	23	2%	-74*	1	-7
COc1cc(OC)c(C2C=C(c3ccc(C)cc3)Nc3c(C(=O)Nc4ccccc4)cnn32)cc1OC (stereo unspecified)	-6	-45*	1%	.	3	-5
CN(Cc1ccccc1)C(=O)c1ccc(Cl)c([N+](=O)[O-])c1	-1	-5	8%	-15	1	-9

Source: PubChem
